In ChEMBL document CHEMBL2218924, “A broad activity screen in support of a chemogenomic map for kinase signalling research and drug discovery” (Biochem J, 2013):

Tests used:
[1] = molecular target: BDNF/NT-3 growth factors receptor (Homo sapiens) (UniProt Q16620); settings: at 10 µM
[2] = molecular target: T1, Tyrosine-protein kinase TXK (Homo sapiens) (UniProt P42681); settings: at 1 µM
T1 sequence (whole entry): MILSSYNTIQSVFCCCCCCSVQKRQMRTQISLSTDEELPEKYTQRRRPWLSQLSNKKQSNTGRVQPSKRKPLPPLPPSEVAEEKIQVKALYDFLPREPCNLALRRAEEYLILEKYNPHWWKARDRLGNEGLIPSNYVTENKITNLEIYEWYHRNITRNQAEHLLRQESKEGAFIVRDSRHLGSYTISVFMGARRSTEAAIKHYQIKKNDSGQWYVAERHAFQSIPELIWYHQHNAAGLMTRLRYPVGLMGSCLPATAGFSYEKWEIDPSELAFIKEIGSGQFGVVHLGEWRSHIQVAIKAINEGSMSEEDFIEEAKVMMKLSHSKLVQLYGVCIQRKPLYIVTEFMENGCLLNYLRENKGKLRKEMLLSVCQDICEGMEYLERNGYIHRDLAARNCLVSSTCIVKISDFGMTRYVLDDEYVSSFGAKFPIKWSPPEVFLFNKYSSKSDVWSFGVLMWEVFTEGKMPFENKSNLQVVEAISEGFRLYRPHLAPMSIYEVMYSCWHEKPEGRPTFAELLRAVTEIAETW

[3] = molecular target: T1, Tyrosine-protein kinase TXK (Homo sapiens); settings: at 10 µM
[4] = molecular target: T2, Serine/threonine-protein kinase ULK2 (Homo sapiens) (UniProt Q8IYT8); settings: at 1 µM
T2 sequence (whole entry): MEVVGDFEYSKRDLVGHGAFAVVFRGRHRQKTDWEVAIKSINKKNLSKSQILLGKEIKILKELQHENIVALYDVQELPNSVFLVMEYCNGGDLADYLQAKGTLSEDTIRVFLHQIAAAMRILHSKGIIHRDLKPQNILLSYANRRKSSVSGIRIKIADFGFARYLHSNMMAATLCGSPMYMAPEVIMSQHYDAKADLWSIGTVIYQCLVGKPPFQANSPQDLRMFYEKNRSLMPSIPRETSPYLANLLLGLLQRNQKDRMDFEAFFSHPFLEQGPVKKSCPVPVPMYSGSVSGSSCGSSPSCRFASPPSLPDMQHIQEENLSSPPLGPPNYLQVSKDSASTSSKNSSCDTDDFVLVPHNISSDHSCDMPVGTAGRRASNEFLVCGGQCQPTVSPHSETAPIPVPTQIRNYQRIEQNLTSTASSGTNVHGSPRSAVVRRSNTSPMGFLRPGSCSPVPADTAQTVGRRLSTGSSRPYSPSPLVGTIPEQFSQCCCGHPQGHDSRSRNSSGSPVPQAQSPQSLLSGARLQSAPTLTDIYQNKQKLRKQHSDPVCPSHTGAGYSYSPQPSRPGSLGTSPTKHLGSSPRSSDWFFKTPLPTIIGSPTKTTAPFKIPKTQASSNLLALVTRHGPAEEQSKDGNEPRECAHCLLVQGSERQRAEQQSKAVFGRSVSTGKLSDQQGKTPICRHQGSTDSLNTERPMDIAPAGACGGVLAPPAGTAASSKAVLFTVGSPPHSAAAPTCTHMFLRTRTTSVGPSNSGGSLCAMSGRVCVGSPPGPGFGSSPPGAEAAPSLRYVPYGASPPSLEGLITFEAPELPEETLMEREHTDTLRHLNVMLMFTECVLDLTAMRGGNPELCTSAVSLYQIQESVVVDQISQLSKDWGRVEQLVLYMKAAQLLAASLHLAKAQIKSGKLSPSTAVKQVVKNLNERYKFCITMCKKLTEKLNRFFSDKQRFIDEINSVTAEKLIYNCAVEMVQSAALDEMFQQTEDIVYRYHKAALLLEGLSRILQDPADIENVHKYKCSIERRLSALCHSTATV

[5] = molecular target: T2, Serine/threonine-protein kinase ULK2 (Homo sapiens); settings: at 10 µM
[6] = molecular target: T3, Serine/threonine-protein kinase ULK3 (Homo sapiens) (UniProt Q6PHR2); settings: at 1 µM
T3 sequence (whole entry): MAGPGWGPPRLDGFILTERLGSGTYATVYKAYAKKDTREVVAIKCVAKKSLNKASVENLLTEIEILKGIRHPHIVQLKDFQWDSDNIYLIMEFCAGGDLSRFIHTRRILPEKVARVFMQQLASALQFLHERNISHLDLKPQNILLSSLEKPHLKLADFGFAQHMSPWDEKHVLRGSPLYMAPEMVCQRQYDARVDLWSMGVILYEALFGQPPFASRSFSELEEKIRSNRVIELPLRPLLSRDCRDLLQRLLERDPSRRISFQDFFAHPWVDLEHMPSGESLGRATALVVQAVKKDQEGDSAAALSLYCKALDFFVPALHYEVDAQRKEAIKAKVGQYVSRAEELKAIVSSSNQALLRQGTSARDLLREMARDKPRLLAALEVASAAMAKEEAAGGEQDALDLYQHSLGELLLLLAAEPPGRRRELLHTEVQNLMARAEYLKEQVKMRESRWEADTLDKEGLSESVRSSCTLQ

[7] = molecular target: T3, Serine/threonine-protein kinase ULK3 (Homo sapiens); settings: at 10 µM
[8] = molecular target: Serine/threonine-protein kinase VRK2 (Homo sapiens) (UniProt Q86Y07); settings: at 1 µM
[9] = molecular target: Serine/threonine-protein kinase VRK2 (Homo sapiens) (UniProt Q86Y07); settings: at 10 µM
[10] = molecular target: Serine/threonine-protein kinase WNK2 (Homo sapiens) (UniProt Q9Y3S1); settings: at 1 µM
[11] = molecular target: Serine/threonine-protein kinase WNK2 (Homo sapiens) (UniProt Q9Y3S1); settings: at 10 µM
[12] = molecular target: Serine/threonine-protein kinase WNK3 (Homo sapiens) (UniProt Q9BYP7); settings: at 1 µM
[13] = molecular target: Serine/threonine-protein kinase WNK3 (Homo sapiens) (UniProt Q9BYP7); settings: at 10 µM
[14] = molecular target: Tyrosine-protein kinase Yes (Homo sapiens) (UniProt P07947); settings: at 1 µM
[15] = molecular target: Tyrosine-protein kinase Yes (Homo sapiens) (UniProt P07947); settings: at 10 µM
[16] = molecular target: T4, Tyrosine-protein kinase ZAP-70 (Homo sapiens) (UniProt P43403); settings: at 1 µM
T4 sequence (whole entry): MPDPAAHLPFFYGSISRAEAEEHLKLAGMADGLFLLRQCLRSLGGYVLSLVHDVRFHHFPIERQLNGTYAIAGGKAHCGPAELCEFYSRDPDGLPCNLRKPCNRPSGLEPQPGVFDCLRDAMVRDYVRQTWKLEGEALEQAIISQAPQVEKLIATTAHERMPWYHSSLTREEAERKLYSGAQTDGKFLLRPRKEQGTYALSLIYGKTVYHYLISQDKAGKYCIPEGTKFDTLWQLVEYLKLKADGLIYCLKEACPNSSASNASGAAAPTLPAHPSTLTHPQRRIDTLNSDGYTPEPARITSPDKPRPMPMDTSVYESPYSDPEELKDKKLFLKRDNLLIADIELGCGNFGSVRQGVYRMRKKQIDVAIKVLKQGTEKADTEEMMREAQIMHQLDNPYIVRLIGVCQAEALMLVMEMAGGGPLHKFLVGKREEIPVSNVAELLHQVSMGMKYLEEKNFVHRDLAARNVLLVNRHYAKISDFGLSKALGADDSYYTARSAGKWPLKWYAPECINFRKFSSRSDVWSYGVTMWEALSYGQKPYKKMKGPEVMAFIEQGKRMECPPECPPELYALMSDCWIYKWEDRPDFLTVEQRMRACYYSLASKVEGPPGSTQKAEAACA

[17] = molecular target: Death-associated protein kinase 3 (Homo sapiens) (UniProt O43293); settings: at 1 µM
[18] = molecular target: Death-associated protein kinase 3 (Homo sapiens) (UniProt O43293); settings: at 10 µM
[19] = molecular target: RAF proto-oncogene serine/threonine-protein kinase (Homo sapiens) (UniProt P04049); settings: at 1 µM
[20] = molecular target: RAF proto-oncogene serine/threonine-protein kinase (Homo sapiens) (UniProt P04049); settings: at 10 µM

Serine/threonine-protein kinase WNK3 (Homo sapiens), sequence (Q9BYP7 whole entry): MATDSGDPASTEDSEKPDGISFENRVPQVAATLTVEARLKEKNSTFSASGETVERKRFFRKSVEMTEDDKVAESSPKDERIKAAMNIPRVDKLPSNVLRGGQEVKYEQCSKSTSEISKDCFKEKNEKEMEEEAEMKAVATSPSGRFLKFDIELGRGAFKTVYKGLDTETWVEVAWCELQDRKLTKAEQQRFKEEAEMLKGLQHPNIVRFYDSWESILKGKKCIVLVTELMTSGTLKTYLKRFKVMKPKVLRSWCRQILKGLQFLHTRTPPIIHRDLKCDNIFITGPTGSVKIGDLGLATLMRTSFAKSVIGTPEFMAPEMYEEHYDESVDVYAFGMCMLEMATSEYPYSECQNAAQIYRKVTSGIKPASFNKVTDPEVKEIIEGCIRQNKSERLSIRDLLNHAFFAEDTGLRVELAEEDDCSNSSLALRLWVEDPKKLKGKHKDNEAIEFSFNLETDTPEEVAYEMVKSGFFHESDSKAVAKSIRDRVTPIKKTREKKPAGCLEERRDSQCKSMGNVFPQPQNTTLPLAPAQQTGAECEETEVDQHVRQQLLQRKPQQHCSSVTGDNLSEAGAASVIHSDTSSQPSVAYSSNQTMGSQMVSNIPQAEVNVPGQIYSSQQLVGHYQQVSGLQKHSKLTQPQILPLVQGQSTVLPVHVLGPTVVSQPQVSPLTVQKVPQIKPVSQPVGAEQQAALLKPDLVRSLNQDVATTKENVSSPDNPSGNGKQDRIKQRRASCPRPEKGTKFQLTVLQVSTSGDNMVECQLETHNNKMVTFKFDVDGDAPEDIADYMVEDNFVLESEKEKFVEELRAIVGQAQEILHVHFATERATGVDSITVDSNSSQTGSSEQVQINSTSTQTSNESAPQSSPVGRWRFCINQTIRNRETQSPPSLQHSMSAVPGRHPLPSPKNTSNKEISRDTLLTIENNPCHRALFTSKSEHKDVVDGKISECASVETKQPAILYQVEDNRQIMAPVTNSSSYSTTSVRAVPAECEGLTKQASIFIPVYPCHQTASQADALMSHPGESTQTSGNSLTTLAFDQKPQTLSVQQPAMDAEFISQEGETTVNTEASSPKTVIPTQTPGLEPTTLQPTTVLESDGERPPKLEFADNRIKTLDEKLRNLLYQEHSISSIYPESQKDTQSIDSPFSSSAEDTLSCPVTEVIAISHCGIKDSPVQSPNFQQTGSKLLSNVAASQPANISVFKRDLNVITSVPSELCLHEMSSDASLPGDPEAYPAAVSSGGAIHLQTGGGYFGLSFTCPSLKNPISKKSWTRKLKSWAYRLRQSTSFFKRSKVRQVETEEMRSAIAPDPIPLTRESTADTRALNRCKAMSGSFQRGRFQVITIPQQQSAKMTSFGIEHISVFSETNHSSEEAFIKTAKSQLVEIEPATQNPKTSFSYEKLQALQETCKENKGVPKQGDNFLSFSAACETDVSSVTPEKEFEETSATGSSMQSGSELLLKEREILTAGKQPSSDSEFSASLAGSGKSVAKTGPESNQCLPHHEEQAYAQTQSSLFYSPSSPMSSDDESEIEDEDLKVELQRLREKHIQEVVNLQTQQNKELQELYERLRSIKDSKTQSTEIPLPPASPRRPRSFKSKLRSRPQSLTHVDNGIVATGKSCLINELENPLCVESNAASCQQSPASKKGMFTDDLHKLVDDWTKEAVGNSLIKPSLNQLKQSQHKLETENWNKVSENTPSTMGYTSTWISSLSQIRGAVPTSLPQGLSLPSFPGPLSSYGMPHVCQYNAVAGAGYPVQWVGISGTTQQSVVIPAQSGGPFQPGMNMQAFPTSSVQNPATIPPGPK
Serine/threonine-protein kinase WNK2 (Homo sapiens), sequence (Q9Y3S1 whole entry): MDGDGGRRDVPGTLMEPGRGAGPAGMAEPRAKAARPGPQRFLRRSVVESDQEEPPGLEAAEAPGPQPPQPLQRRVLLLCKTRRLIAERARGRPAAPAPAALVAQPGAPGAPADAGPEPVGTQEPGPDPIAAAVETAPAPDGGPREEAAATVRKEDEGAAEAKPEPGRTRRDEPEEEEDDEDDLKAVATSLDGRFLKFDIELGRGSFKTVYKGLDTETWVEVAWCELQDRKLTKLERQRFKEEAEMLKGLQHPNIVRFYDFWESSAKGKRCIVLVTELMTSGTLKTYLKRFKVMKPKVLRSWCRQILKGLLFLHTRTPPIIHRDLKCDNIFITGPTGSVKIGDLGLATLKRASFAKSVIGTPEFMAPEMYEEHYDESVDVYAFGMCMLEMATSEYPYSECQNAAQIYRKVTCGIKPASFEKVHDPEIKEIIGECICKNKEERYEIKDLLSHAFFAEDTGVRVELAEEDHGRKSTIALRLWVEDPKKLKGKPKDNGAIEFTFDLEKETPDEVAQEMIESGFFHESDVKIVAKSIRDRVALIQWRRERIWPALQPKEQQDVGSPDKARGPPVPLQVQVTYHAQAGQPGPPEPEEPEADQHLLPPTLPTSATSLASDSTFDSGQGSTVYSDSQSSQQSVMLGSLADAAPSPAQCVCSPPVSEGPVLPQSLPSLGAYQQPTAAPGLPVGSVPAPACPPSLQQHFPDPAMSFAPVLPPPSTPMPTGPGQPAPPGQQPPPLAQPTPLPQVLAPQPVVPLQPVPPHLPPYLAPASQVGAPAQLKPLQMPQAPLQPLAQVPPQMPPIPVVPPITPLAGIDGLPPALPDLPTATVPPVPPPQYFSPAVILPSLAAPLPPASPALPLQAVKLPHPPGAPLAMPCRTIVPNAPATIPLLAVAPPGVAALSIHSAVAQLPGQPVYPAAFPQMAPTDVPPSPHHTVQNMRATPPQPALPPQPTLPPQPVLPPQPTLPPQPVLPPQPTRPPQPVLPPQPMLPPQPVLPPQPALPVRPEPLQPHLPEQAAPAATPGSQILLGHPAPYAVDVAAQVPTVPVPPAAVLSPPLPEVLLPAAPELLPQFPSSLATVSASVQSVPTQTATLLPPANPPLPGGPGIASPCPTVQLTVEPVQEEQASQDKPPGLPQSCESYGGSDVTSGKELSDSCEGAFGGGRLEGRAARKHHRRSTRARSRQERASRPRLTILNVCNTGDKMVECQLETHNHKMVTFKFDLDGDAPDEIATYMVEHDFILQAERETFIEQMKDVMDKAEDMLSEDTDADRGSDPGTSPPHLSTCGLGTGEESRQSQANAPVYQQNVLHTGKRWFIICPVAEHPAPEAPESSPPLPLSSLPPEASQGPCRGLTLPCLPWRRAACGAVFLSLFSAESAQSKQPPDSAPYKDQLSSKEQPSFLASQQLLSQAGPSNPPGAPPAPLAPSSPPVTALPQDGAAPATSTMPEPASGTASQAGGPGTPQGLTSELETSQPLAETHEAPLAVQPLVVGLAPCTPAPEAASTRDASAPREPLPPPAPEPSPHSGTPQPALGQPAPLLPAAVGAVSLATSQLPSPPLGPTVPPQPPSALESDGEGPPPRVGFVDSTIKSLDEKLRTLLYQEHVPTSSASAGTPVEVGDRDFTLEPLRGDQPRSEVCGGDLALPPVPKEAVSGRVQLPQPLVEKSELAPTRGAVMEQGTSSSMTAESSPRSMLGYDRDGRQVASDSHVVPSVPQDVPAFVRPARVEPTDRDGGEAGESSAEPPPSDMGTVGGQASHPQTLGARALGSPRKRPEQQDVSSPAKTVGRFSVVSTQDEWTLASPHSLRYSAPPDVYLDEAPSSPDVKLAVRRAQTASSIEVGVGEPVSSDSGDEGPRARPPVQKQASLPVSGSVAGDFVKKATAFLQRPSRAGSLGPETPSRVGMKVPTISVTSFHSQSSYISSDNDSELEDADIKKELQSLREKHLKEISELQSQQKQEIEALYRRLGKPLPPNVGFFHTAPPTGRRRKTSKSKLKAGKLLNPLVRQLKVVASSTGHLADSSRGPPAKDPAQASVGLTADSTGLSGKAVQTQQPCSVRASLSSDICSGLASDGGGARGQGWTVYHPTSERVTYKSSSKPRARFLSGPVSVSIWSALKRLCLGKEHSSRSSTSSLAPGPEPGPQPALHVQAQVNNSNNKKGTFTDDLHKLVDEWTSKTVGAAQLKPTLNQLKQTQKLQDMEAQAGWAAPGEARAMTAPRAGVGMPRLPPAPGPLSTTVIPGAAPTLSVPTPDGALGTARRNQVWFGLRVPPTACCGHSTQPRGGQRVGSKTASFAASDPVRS
Tyrosine-protein kinase Yes (Homo sapiens), sequence (P07947 2-543 limits assumed): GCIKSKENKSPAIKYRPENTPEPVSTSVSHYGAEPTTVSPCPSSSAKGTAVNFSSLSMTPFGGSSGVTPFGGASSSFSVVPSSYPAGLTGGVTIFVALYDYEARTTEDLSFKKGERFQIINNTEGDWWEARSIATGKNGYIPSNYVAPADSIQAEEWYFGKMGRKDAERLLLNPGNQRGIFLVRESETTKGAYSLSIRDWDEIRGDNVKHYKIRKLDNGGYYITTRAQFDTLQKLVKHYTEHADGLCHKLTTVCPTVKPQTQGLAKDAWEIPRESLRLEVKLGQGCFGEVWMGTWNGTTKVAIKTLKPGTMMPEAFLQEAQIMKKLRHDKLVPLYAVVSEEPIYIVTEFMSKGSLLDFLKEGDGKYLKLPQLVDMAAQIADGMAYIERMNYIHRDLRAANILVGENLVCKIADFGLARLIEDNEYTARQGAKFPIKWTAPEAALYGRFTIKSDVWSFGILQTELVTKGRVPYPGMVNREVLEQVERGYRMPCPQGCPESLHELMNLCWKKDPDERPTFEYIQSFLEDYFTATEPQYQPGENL
Serine/threonine-protein kinase VRK2 (Homo sapiens), sequence (Q86Y07 whole entry): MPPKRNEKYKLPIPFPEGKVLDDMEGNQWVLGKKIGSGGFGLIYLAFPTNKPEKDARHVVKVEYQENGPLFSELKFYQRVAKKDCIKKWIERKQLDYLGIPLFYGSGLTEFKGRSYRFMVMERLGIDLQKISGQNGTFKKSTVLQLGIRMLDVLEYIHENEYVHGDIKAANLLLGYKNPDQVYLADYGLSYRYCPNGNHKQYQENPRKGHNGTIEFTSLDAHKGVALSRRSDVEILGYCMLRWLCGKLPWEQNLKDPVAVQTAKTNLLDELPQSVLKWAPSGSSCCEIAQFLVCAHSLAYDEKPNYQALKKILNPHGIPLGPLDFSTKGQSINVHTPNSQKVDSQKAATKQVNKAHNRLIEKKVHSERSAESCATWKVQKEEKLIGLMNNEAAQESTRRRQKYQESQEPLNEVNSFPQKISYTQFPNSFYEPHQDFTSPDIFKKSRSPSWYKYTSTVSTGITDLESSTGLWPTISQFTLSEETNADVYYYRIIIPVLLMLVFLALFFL

SMILES	residual activity [1]	residual activity [2]	residual activity [3]	residual activity [4]	residual activity [5]	residual activity [6]	residual activity [7]	residual activity [8]	residual activity [9]	residual activity [10]	residual activity [11]	residual activity [12]	residual activity [13]	residual activity [14]	residual activity [15]	residual activity [16]	residual activity [17]	residual activity [18]	residual activity [19]	residual activity [20]
COc1ccc(CNc2nc(N(CCO)CCO)nc3c2ncn3C(C)C)cc1	96%	87%	89%	97%	97%	81%	82%	79% (inactive)	46%	88% (inactive)	86%	97% (inactive)	93%	100%	89%	102%	99%	92%	85%	69%
COc1cccc(-c2cc(=O)c3ccccc3o2)c1N	87%	77%	73%	117%	108%	100%	105%	99% (inactive)	96%	104% (inactive)	102%	82% (inactive)	100%	123%	106%	137%	105%	101%	85%	86%
Cc1ccc(NC2=CC(=O)c3sc(C)nc3C2=O)cc1	93%	80%	83%	101%	100%	96%	100%	89% (inactive)	88%	88% (inactive)	90%	80% (inactive)	95%	118%	105%	113%	95%	82%	84%	87%
CC(C)n1cnc2/c(=N/c3cccc(Cl)c3)nc(NCCO)[nH]c21	2%	68%	37%	68%	31%	42%	11%	71% (inactive)	19%	90% (inactive)	52%	88% (inactive)	57%	27%	2%	98%	103%	93%	70%	31%
O=C(Nc1cccc(Nc2nccc(Nc3cccc(C(F)(F)F)c3)n2)c1)C1CC1	-5%	60%	15%	101%	88%	97%	66%	93% (inactive)	85%	104% (inactive)	50%	90% (inactive)	65%	56%	51%	113%	84%	49%	89%	85%
O=C1NC(=O)c2cc(Nc3ccc(F)cc3)c(Nc3ccc(F)cc3)cc21	88%	79%	27%	107%	89%	107%	81%	99% (inactive)	86%	82% (inactive)	34%	87% (inactive)	46%	61%	10%	113%	104%	99%		
